Our source for the Potency values is PubChem BioAssay (Tox21).

Inconclusive results are not listed. Entries that show only a call come without a potency. Active and inactive are the calls of the source. Calls come from the whole dose curve; as a rule, active = well fitted activation curve with a large enough effect in the repeat runs; inconclusive = weak or mixed curves; inactive = no such curve, though single readings can be large or run the other way.
Potency is the fitted concentration of half-maximal effect.

Chain of Aryl hydrocarbon receptor (Homo sapiens) (P35869 whole entry, looked up): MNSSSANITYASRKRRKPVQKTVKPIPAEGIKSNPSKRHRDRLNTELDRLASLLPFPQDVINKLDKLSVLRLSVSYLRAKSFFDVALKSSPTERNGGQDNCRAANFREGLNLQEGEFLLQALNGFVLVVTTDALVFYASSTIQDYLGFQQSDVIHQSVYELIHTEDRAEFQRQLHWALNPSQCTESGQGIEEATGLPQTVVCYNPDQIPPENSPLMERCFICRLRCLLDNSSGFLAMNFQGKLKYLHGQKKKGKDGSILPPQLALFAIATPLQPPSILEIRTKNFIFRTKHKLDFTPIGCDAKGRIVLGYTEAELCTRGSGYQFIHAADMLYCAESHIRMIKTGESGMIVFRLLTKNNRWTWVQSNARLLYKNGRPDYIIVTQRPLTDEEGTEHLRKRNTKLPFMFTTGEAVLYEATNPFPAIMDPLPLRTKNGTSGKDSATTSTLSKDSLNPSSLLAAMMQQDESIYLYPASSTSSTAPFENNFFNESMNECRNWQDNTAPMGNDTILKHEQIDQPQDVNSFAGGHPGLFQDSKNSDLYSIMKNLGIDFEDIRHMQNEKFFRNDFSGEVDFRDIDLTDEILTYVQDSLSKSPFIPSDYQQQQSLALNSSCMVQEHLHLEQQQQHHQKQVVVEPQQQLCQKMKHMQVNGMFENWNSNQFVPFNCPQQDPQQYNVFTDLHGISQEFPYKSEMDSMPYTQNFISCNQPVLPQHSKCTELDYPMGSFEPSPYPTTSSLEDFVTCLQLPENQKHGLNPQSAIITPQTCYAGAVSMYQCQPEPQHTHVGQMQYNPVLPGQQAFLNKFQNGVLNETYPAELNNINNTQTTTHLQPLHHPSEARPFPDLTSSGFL

This test has as its target Aryl hydrocarbon receptor (Homo sapiens) (UniProt P35869). The test is described as follows: qHTS assay to identify small molecule that activate the aryl hydrocarbon receptor (AhR) signaling pathway (AID 743085).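 For activation: HG2L7.5c1 human HepG2 liver cells with stably integrated DRE-driven firefly reporter.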 Note: nearly all actives have a fitted effect of over 15% in size. The settings on record: HepG2 AhR-luc (HG2L7.5c1), luciferase, 24 h; series mostly up to 70.3 µM. The source says: U.S. Tox21 Program National Center for Advancing Translational Sciences [NCATS] NIH Chemical Genomics Center [NCGC] U.S. Environmental Protection Agency [EPA] National Institutes of Environmental Health Sciences [NIEHS] National Toxicology Program [NTP] U.S. Food and Drug Administration [FDA] Tox21 Assay overview: The Aryl hydrocarbon Receptor (AhR), a member of the family of basic helix-loop-helix transcription factors, is crucial to adaptive responses to environmental changes. AhR mediates cellular responses to environmental pollutants such as aromatic hydrocarbons through induction of phase I and II enzymes but also interacts with other nuclear receptor signaling pathways. A cell based HepG2-AhR-luc assay (HG2L7.5c1 cell line, developed by Dr. Michael S. Denison, University of California at Davis, was used to assess the activation of AhR. HepG2 (human hepatocellular carcinoma) cells were stably transfected with an Ah receptor-responsive firefly luciferase reporter gene plasmid containing 20 dioxin responsive elements and luciferase reporter gene. Increased luciferase activity can be used to identify the compounds that induce AhR activation.
Tox21 Assay Protocol Summary: 4000 cells in 5 uL/well were dispensed into white wall/solid bottom 1536-well plates using a Multidrop Combi (Thermo Fisher Scientific Inc., Waltham, MA) dispenser. After the assay plates were incubated at 37C for 5 h, 23 nL of compound or DMSO vehicle was transferred to the assay plates by a pintool station (Kalypsys, San Diego, CA). The plates were incubated at 37C for 24 hr. After 1 ul/well of CellTiter-Fluor reagent (Promega, Madison, WI) was added into the assay plates using a Flying Reagent Dispenser (FRD) (Aurora Discovery, CA), the assay plates were incubated at 37C for 30 min. The fluorescence intensity in the plates was measured using a ViewLux plate reader (PerkinElmer, Shelton, CT), followed by the addition of 4 uL of ONE-Glo Luciferase Assay reagent (Promega) using an FRD (Aurora Discovery). After the assay plates were incubated at room temperature for 30 min, luminescence intensity was measured using a ViewLux plate reader (Perkin Elmer).
Background: Quantitative high-throughput screening tests each substance at several concentrations.
As to `CCCCCCc1ccc(N)cc1`, the Potency entry was “inactive”. For `Cc1nc2ccccc2n1Cc1ccc(Cl)cc1` the value was “inactive”. Regarding `Nc1nc(N)c2nc(CNc3ccc(C(=O)N[C@@H](CCC(=O)O)C(=O)O)cc3)cnc2n1`, the Potency entry was “inactive”. As to `C[C@@H](C1=C(CCN(C)C)Cc2ccccc21)c1ccccn1`, the Potency result was “inactive”. On to `CCCCCC/C=C/C=O`, for which the Potency entry was “inactive”.

For the compound `CCCCOC(O)CC` (stereo not given), the Potency result was “inactive”. In the case of `C=CC(=O)OCC(C)OCC(C)OCC(C)OC(=O)C=C` (stereo not given), the Potency result is “inactive”. In the case of `COC(=O)CSc1cc(N=c2sc(=O)n3n2CCCC3)c(F)cc1Cl`, the Potency result was “inactive”.

Take `O=C(O)c1cccc(N(Cc2cccnc2)c2ccc(OC(F)F)c(OC(F)F)c2)c1`: the Potency entry was “inactive”. As to `NCCCOCCOCCOCCCN`, the Potency result was “inactive”. For the compound `CCCCCCCCCCCCCCCBr`, the Potency entry was “inactive”. As to `CCCCCCCC/C=C\CCCCCCCC(N)=O`, the Potency result was “inactive”.

As to `Cn1sccc1=O`, the Potency entry is “inactive”. With `CCCCCCCCCC=O`, the Potency result is “inactive”. `CCCCCCCCCCCCCCC1CO1` (stereo not given): the Potency result is “inactive”. Consider `CNCC[C@@H](Oc1ccccc1C)c1ccccc1`, for which the Potency entry was “inactive”.

With `OCCC1CCCCN1` (stereo not given), the Potency entry is “inactive”. Take `CCCCCC(CO)CCC` (stereo not given): the Potency result was “inactive”. As to `N#Cc1cc2ccccc2c2ccccc12`, the Potency was 61.4 µM (active). On to `CCOC(=O)C1=NN(c2ccccc2)C(=O)C1`, for which the Potency entry is “inactive”. For the compound `C1=Cc2ccccc2C1`, the Potency is 27.3 µM (active). Turning to `CC(CN)CCCN` (stereo not given), the Potency result was “inactive”.

Regarding `CC[C@H](C)[C@H](N)C(=O)O`, the Potency entry is “inactive”. Regarding `CC(C)NCC(O)COc1ccc(CC(N)=O)cc1` (stereo not given), the Potency result is “inactive”.

With `C=CC(=O)OCCOC(=O)CCC(=O)O`, the Potency entry was “inactive”. Regarding `CCN(CC)CCNC(C(=O)OCCC(C)C)c1ccccc1` (stereo not given), the Potency result was “inactive”. `CC(C)CC=O`: the Potency result is “inactive”. For `CC(=O)N(O)CCCCCNC(=O)CCC(=O)N(O)CCCCCNC(=O)CCC(=O)N(O)CCCCCN`, the Potency result was “inactive”. With `Cc1ccc(C(=O)C(C)CN2CCCCC2)cc1` (stereo not given), the Potency result is “inactive”. `CC(C)(C)c1ccc(OCC2CO2)cc1` (stereo not given): the Potency entry is “inactive”. In the case of `O=C(CC(=O)c1ccccc1)c1ccccc1`, the Potency is 65.7 µM (active). With `CCCCCCCCCCCCCCCCCBr` the entry was “inactive”. Consider `Oc1ccc2c(c1)OCO2`, for which the Potency result is “inactive”.

`COc1ccc(OC)c(OC)c1`: the Potency result was “inactive”. On to `CC1(C)[C@H]2CC[C@]1(C)[C@H](O)C2`, for which the Potency result was “inactive”. For the compound `OC(CCN1CCCCC1)(c1ccccc1)C1CCCCC1` (stereo not given), the Potency entry was “inactive”. Consider `N#Cc1c(F)cccc1F`, for which the Potency entry is “inactive”. With `COC(Cc1ccccc1)OC`, the Potency entry is “inactive”. For the compound `CC(=O)c1ccc2c(c1)[C@H](NC(=O)c1ccc(F)cc1)[C@@H](O)C(C)(C)O2`, the Potency result was “inactive”. For the compound `CN1CCC[C@@H]1c1cccnc1`, the Potency result was “inactive”.
